The results in this text go back to PubChem BioAssay (NCI).

About 83,000 compounds went through this panel and 20% of them were active in at least one assay; those are over-represented in the sample as a whole.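 The endpoint reported here, percent growth, reads 100 for growth as untreated, 0 for no net growth and -100 for all cells dead.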 Unmarked numbers belong to inactive results. Activity calls are given as the source filed them. The calls were made as follows: active = growth percent below 10; inactive = the rest.

Holding throughout (test): NCI-60 one-dose screen, 48 h (100 = growth as untreated, 0 = no growth, -100 = all killed)
Holding throughout (settings): 10 µM unless noted

The subject of assay [1] is SR leukemia.
Assay [2] deals with RPMI-8226 leukemia.
Assay [3] has as its system OVCAR-8 ovarian.
The subject of assay [4] is OVCAR-5 ovarian.
For assay [5], the system named is OVCAR-4 ovarian.
Assay [6] has as its system SK-OV-3 ovarian.
Assay [7] has as its system IGROV1 ovarian.
Assay [8] concerns OVCAR-3 ovarian.
Assay [9] relates to HS 578T breast.
Assay [10] relates to NCI/ADR-RES ovarian.
Assay [11] deals with T-47D breast.
Assay [12] deals with BT-549 breast.
Assay [13] relates to MDA-MB-435 melanoma.
For assay [14], the system named is SW-620 colon.
Assay [15] relates to MCF7 breast.
Assay [16] relates to HCT-116 colon.
Assay [17] relates to HCC-2998 colon.
Assay [18] has as its system KM12 colon.

In the case of `Nc1c(C(=O)Nc2cccc3ncccc23)sc2nc3c(cc12)CN(Cc1ccccc1)CC3`, the growth is 33.9% in [1]; 58.4% in assay [2]; 83% in assay [3]; 88.8% in assay [4]; 71.5% in assay [5]; 78.4% in assay [6]. Also, the growth in assay [7] was 72.6%; in assay [8] it was 80.1%; in [9], 76.9%; in [10] it was 87.9%; in assay [11] it was 41.3%; in [12], 71.5%. Besides, the growth in assay [13] is 22.1%; in assay [14] it was 83.7%; in [15] it was 53.1%; in assay [16], 74.2%; in assay [17], 93.5%; in assay [18], 86.7%.

With `COc1cc(N2C(=O)[C@H](Cl)C2c2ccc(SC)cc2)cc(OC)c1OC` (some centres not stated), the growth in assay [1] was 1.95% (active); in [2], 3.63% (active); in [3] it was 8.62% (active); in [4], 70%; in assay [5], 48%; in assay [6], 20.4%. In addition, the growth in [7] is 27.8%; in assay [8] it was 3.77% (active); in [9] it was 25.1%; in assay [10] it was -0.874% (active); in assay [11] it was 49.1%; in [12] it was -9.33% (active). Also, the growth in [13] is -26.3% (active); in assay [14] it was 24.3%; in assay [15], 12.4%; in assay [16], -17.2% (active); in assay [17], 7.52% (active); in assay [18], 14.4%.

Turning to `Cc1ccc(S(=O)(=O)OC[C@]23CCC(C)(C)C[C@H]2C2=CC[C@@H]4[C@@]5(C)CCCNC(C)(C)[C@@H]5CC[C@@]4(C)[C@]2(C)CC3)cc1`, the growth in assay [1] is -27.3% (active); in assay [2] it was 26.8%; in [3] it was -13.7% (active); in [4] it was 84.7%; in [5], 23.3%; in assay [6] it was 103%. Besides, the growth in [7] is 16.9%; in assay [8] it was 76.5%; in assay [9], 85.3%; in assay [10], 52.3%; in [11], 1.19% (active); in [12], 88.2%. Besides, the growth in assay [13] was 31%; in [14], -71.3% (active); in [15], 23.8%; in [16] it was -83% (active); in [17], -12.3% (active); in assay [18], -1.94% (active).

For the compound `CS(=O)(=O)Nc1cc(-c2ccc3ncnc(Nc4ccc5c(cnn5Cc5ccccc5F)c4)c3c2)cnc1Cl`, the growth was 35.4% in [1]; 5.17% (active) in assay [2]; 69.7% in assay [3]; 37.9% in assay [4]; 63.4% in assay [5]; 29.9% in [6]. The growth was -15.8% (active) in [7]; 13.1% in assay [8]; 7.95% (active) in assay [9]; 92.2% in [10]; -4.36% (active) in assay [11]; 14.6% in assay [12]. The growth in assay [13] is 43.6%; in [14] it was 46.8%; in [15], 13.9%; in assay [16], 60.4%; in assay [17], 59.3%; in assay [18] it was 71.5%.

Turning to `COc1ccc(/C=C2\CN(C(=O)C(Cl)Cl)C/C(=C\c3ccc(OC)c(OC)c3)C2=O)cc1OC`, the growth in assay [1] is 6.16% (active); in assay [2] it was -5.84% (active); in assay [3] it was 19.1%; in [4] it was 10.6%; in assay [5], 19.8%; in [6], 48.3%. Also, the growth is -43.9% (active) in [7]; -16.6% (active) in [8]; 21.1% in [9]; 13.7% in assay [10]; 0.33% (active) in assay [11]; -41% (active) in [12]. The growth is -34.3% (active) in assay [13]; -41.4% (active) in [14]; 0.517% (active) in [15]; -83.6% (active) in assay [16]; -95.5% (active) in assay [17]; -49.7% (active) in assay [18].

On to `O=C(N/N=C/c1ccc(Cl)cc1)c1ccc(NC(=O)c2ccccn2)cc1`, for which the growth was 43.3% in assay [1]; 62.1% in [2]; 46.1% in assay [3]; 67.6% in assay [4]; -77.6% (active) in assay [5]; 53.9% in assay [6]. Moreover, the growth in assay [7] is 30.9%; in assay [8] it was 0.827% (active); in [9] it was 53.9%; in assay [10] it was 53.2%; in assay [11] it was 52.1%; in assay [12] it was 62.7%. Also, the growth in [13] was 63.8%; in assay [14] it was 71.5%; in assay [15], 52.3%; in assay [16] it was 5.15% (active); in assay [17], 72.3%; in [18] it was 73.2%.

As for `CCOC(=O)C#Cc1c(C(=O)OCC)nnn1[C@@H]1O[C@H](COC)[C@@H](OC)[C@H]1OC`, the growth in assay [1] is 8.26% (active); in [2] it was 62.5%; in assay [3], 104%; in assay [4] it was 90.1%; in assay [5], 73.5%; in assay [6], 92.6%. The growth was 95.1% in assay [7]; 15.5% in assay [8]; 97% in assay [9]; 109% in assay [10]; 15.2% in assay [11]; 98.7% in assay [12]. The growth in [13] was 98.7%; in assay [14], -38.7% (active); in [15] it was 8.52% (active); in assay [16], 84%; in assay [17], 128%; in assay [18], 105%.

`Cn1cc(-c2nc3c(F)cc4[nH]ncc4c3c3c2CCCC3)c(C(F)(F)F)n1`: the growth in assay [1] was -30.9% (active); in assay [2], -5.82% (active); in assay [3] it was 39.4%; in assay [4], 65%; in assay [5], 73.8%; in assay [6] it was 14.1%. The growth in assay [7] is 24%; in [8], 55.2%; in assay [9] it was 18%; in [10], 60.2%; in assay [11], 39.9%; in assay [12], 4.21% (active). Also, the growth was 14% in assay [13]; 18.6% in assay [14]; 24.6% in assay [15]; 15.1% in assay [16]; 65.3% in [17]; 24.2% in assay [18].

Regarding `CCN(CC)CCCC(Cc1ccccc1)Nc1c2ccc(Cl)cc2nc2ccc(OC)cc12` (configuration not stated), the growth in assay [1] is -27.4% (active); in assay [2], -6.17% (active); in [3] it was 36.4%; in assay [4] it was 71.1%; in [5], 30.8%; in [6], 101%. Further, the growth in assay [7] was 32.7%; in assay [8] it was 77.4%; in [9], 52.2%; in assay [10], 45%; in assay [11], -6.99% (active); in assay [12] it was 53.3%. The growth in [13] is -66.5% (active); in assay [14], 13.2%; in assay [15] it was -9.45% (active); in assay [16] it was 14.6%; in assay [17], -72.1% (active); in assay [18], 45.3%.
